# Among all 140,000 compounds or so, about 550 (0.39%) were called active. The sample holds actives, similar compounds and a random draw of the others, so the mix is not that of the screen. Rule as the data show it: active = inhibition above about 27%; inactive = the rest.
# Biological target: Galanin receptor type 2 (Homo sapiens) (UniProt O43603)
# Test: GALR2 antagonists in receptor-expressing cells, primary screen (AID 828);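 also: cells stimulated with galanin 1-16 at roughly its EC80; 0% = agonist challenge control and 100% = basal control without agonist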
# Conditions: antagonist mode, at 4 µM, hits give high values
# Chain of Galanin receptor type 2 (Homo sapiens) (O43603 whole entry, looked up): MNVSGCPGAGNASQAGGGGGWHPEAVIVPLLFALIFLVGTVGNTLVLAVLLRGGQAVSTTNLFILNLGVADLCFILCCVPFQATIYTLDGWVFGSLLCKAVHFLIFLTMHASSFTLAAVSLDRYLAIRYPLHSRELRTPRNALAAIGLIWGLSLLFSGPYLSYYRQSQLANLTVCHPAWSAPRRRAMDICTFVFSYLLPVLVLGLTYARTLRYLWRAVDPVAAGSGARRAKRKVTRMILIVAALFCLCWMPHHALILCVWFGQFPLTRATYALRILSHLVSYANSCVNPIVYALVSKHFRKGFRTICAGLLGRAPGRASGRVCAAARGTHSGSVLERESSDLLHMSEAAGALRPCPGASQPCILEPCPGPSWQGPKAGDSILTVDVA
row,SMILES,inhibition
1,CCN1CCCC1CNc1ncnc2c1[nH]c1ccc(F)cc12 (stereo unspecified),13.1% (inactive)
2,Cc1ccc(S(=O)(=O)/N=S(\C)C(C)C)cc1 (stereo unspecified),0.24% (inactive)
3,Cc1ccc(/C=N\n2c(-c3ccccc3)n[nH]c2=S)s1,5.78% (inactive)
4,CC1CCc2sc(C(=O)N/N=C/C3CCCCC3)cc2C1 (stereo unspecified),-7.82% (inactive)
5,Cc1ccc2nc(-c3cccnc3)c(NC3CCCC3)n2c1,21.2% (inactive)
6,CCOC(=O)/C(N=Nc1cc(C(=O)O)cc(C(=O)O)c1)=C(\O)CCl,-4.09% (inactive)
7,COc1ccc(C2CC(c3cccs3)=NN2C(=O)COC(=O)c2cc3ccccc3cc2O)cc1OC (stereo unspecified),12.7% (inactive)
8,COc1ccc(C)cc1NC(=O)c1[nH]c(C)c(C(C)=O)c1C,27.2% (active)
9,CCc1ccc(C2C(C#N)=C(N)N(N(C)C)C3=C2C(=O)CCC3)s1 (stereo unspecified),-4.14% (inactive)
10,CCCCN(CC)C(=O)c1ccc2c(c1)OCO2,-4.88% (inactive)
11,Fc1ccc2[nH]c3c(N4CCSCC4)ncnc3c2c1,22.8% (inactive)
12,CN(C)c1ccc(-n2cccc2/C=N/n2cnnc2)cc1,0.57% (inactive)
13,O=C(Nn1c(SCc2ccc([N+](=O)[O-])cc2)nc2ccccc2c1=O)c1ccc(F)cc1,-6.11% (inactive)
14,CCCNC(=O)c1ccc(Cl)c(Cl)c1,10.1% (inactive)
15,Cc1cccc(-n2c(C)cc(/C=N/NC(N)=S)c2C)c1,-7.75% (inactive)
16,NS(=O)(=O)c1ccc(NC(=O)COC(=O)C2(c3ccc(F)cc3)CCCC2)cc1,10.9% (inactive)
17,FC(F)(F)c1cnc(Oc2ccccc2-c2nnc(-c3ccc(Cl)cc3)o2)c(Cl)c1,99.8% (active)
18,CC1=C/C(=N\OS(=O)(=O)c2ccccc2)C=CC1=O,53.5% (active)
19,COc1ccccc1N1N=C(c2cccs2)CC1c1ccccc1 (stereo unspecified),32.5% (active)
20,CN1c2ccccc2-c2nc3ccccc3n2C1c1ccco1 (stereo unspecified),-6.2% (inactive)
21,CN(C)c1ccc(C(CNC(=O)c2ccc(F)cc2)c2c[nH]c3ccccc23)cc1 (stereo unspecified),5.85% (inactive)
22,Cc1cc(C)cc(OCC(=O)Nc2nc3ccc([N+](=O)[O-])cc3s2)c1,7.65% (inactive)
23,CS(=O)(=O)N(CC(=O)Nc1ccc(Cl)c(Cl)c1)C1CCCCC1,-3.02% (inactive)

row,SMILES,inhibition
1,N=C1C(=O)OCC1c1ccccc1NC(=O)CN1CCCCC1 (stereo unspecified),0.12% (inactive)
2,Cc1ccc(NC(=S)NC(=O)/C=C/c2ccc(Cl)cc2)cc1,-8.1% (inactive)
3,CC1CCCN(S(=O)(=O)c2ccc(N(C(=O)c3cnccn3)C(C(=O)NC3CCCCC3)c3cccs3)cc2)C1 (stereo unspecified),8.87% (inactive)
4,CCCC/C(C)=N/NC(=O)NC1CCCCC1,1.57% (inactive)
5,Cc1nc2ccccc2nc(C)c1=NOCc1ccc(Cl)cc1Cl,10.4% (inactive)
6,CC(Sc1nc(-c2ccccc2)cc(C(F)(F)F)n1)C(=O)Nc1ccc2c(c1)OCO2 (stereo unspecified),0.9% (inactive)
7,CCCCCCCCCOC1OC(CO)C(O)C(O)C1NC(C)=O (stereo unspecified),-2.61% (inactive)
8,O=C(/C=C/c1ccccc1)Nc1nnc(SCC(=O)c2ccc3ccccc3c2)s1,-9.23% (inactive)
9,O=C(NNC(=S)Nc1ccc(Br)cc1Cl)c1ccco1,1.63% (inactive)
10,Cc1cccc(-c2nc3ccccc3c(=O)n2NC(=O)Cc2ccc(Cl)cc2)c1,-8.75% (inactive)
11,O=C(NCCc1ccccc1)C1CCN(S(=O)(=O)c2ccc(Br)s2)CC1,-2.64% (inactive)
12,COc1ccc(CNC(=O)CN(Cc2ccc(Cl)cc2)S(C)(=O)=O)cc1,-0.09% (inactive)
13,O=C(Oc1cccc(N2C(=O)C3C4c5ccccc5C(c5ccccc54)C3C2=O)c1)c1ccco1 (stereo unspecified),1.71% (inactive)
14,Cc1nnnn1/C(=C\c1ccccc1)C(=O)OCC(=O)N1CC2(C)CC1CC(C)(C)C2 (stereo unspecified),27.3% (active)
15,Cc1c(C(=O)Nc2cccc(-c3nnc4n3CCCCC4)c2)oc2ccccc12,-1.52% (inactive)
16,COc1ccc(NS(=O)(=O)c2cc(NC(=O)/C=C/c3cc(OC)c(OC)c(OC)c3)ccc2N2CCCCC2)cc1,5.85% (inactive)
17,CCN(C(=O)COC(=O)c1cc(NS(=O)(=O)c2ccc(Cl)c([N+](=O)[O-])c2)ccc1O)C1CCCCC1,-12.1% (inactive)
18,C=C1c2cc(CC)ccc2NC(=O)N1c1ccc(C)cc1,5.36% (inactive)
19,Cc1ccc(NC(=O)CSCC(=O)NC2CCCCC2)cc1,4.82% (inactive)
20,CC(C)(C)NCCCOc1ccc(Cl)cc1C(C)(C)C,-7.15% (inactive)
21,C=CCNC(=S)NNC(=O)c1ccc(Br)o1,0.37% (inactive)
22,CCOC(=O)C1(S(=O)(=O)c2ccccc2)CCN(Cc2ccccc2)CC1,-2.88% (inactive)
23,COc1ccccc1OCCC(=O)OCC(=O)NCc1ccccc1,-7.36% (inactive)

# Reference: PubChem BioAssay AID828 (The Scripps Research Institute Molecular Screening Center, 2007)
